Inconclusive results are not listed. Activity calls are given as the source filed them. The call rests on the fitted dose curve; in most records, active means well fitted inhibition curve with a large enough effect; inconclusive means small, poorly fitted or top-dose-only effect; inactive means no such curve, though single readings can be large or run the other way.
Assay: Counterscreen Assay for Inhibitors of the ERK Signaling Pathway using a Homogeneous Screening Assay
Source text: qHTS Assay for Inhibitors of the ERK Signaling Pathway using a Homogeneous Screening Assay
NIH Chemical Genomics Center [NCGC]
NIH Molecular Libraries Screening Centers Network [MLSCN]
Assay Submitter (PI): Dr. Wei Zheng, NCGC/NIH
The Ras/extracellular-signal-regulated kinase (ERK) mitogen activated protein (MAP) kinase signaling pathway (ERK1/2 cascade) plays is a key role in transmitting signals from the cell surface to the nucleus (Nishida and Gotoh 1993; Chang and Karin, 2001). The cascade is initiated by the small G-protein Ras, which recruits Raf […], where activation occurs. Alternatively, this pathway can be activated by elevating intracellular cAMP.
Activation of the ERK pathway is essential in increased cell division and cell survival. Sustained and constitutive activation of the ERK pathway, however, has been linked to uncontrolled cell proliferation, increased cell survival, and tumor progression. Thus, the ERK has been as an attractive target for cancer chemotherapy in the past few years (Sebolt-Leopold and Herrera, 2004). […]
Biotinylated rabbit IgG was used to perform a counter-screen in the context of an AlphaScreen assay kit provided by PerkinElmer. […] AC50 values were determined from concentration-response data modeled with the standard Hill equation. […]
(10) Detect the assay plate in an EnVision plate reader (PerkinElmer) using the AlphaScreen detection mode. […]

| SMILES | outcome |
| --- | --- |
| CCN1C(=O)NC(=O)/C(=C/c2cc(C)n(-c3sc(C)c(C)c3C#N)c2C)C1=O | inactive |
| O=C1NC(=O)C(=Cc2ccccc2Oc2ccc(F)cc2)C(=O)N1 | inactive |
